These results are taken from PubChem BioAssay (NCATS).

Assay [1] can be described thus: qHTS assay for measurement of the activity of small molecule inhibitors on Zika virus induced Caspase-3 activity in human astrocytoma cells (AID 1224859). As to conditions: SNB-19 ZIKV-induced caspase-3/7, luminescence, 6 h; series mostly up to 45.7 µM. The essentials: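 A cell-based luminescent caspase-3/7 assay used SNB-19 cells infected with ZIKV (2 FFU/cell) for 6 h following 1 h compound pretreatment.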

Assay [2] can be described thus: qHTS assay to identify small molecule inhibitors of chordoma cells - UCH-1 (AID 1259355). Note: nearly all actives have a fitted effect of over 55% in size. Note: potency is the fitted concentration of half-maximal effect. As to conditions: UCH-1 chordoma viability, CellTiter-Glo, 48 h, combination, with auranofin plus four topoisomerase inhibitors; series mostly up to 46.1 µM. The method in brief:
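A 48hr growth-inhibition format: each drug tested at 15 concentrations together with added auranofin, camptothecin, doxorubicin, rubitecan and topotecan, with cell viability quantified as CellTiter-Glo luminescence.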

Assay [3] is described as follows: qHTS assay to identify small molecule inhibitors of chordoma cells - UCH-2 (AID 1259356). Note: potency is the fitted concentration of half-maximal effect. Particulars: UCH-2 chordoma viability, CellTiter-Glo ATP luminescence, 48 h; series mostly up to 46.1 µM.
A short description of assay [4]: NS1 protein of Zika virus - qHTS assay to identify small molecule inhibitors in human HEK 293 cells (AID 1347053). Note: nearly all actives have a fitted effect of over 55% in size. Particulars: HEK293 ZIKV MR766 infection, NS1 TR-FRET, 24 h; series mostly up to 46.1 µM. The method in brief:
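Read-out is a two-antibody TR-FRET for ZIKV NS1, normalized between uninfected cells and infected cells. Compound added 1 h before MR766 infection at MOI 0.5; human HEK 293 cells incubated 24 h, 37 C.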

The nature of assay [5]: qHTS of pediatric cancer cell lines to identify multiple opportunities for drug repurposing: Primary screen for TC32 cells (AID 1347089). Note: nearly all actives have a fitted effect of over 60% in size. Note: potency is the fitted concentration of half-maximal effect. Particulars: TC32 Ewing sarcoma viability, CellTiter-Glo luminescence, 48 h; series mostly up to 45.8 µM. The essentials:
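TC32 cells, 500-1,000/well in growth medium, compound-treated 48 h at 37 °C; viability from CellTiter-Glo luminescence. Primary screen: MIPE 11-point (0.78 nM–46 µM final), NPC 8-point (0.59 nM–46 µM final); confirmatory at 11-point dilutions.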

The nature of assay [6]: qHTS of pediatric cancer cell lines to identify multiple opportunities for drug repurposing: Primary screen for DAOY cells (AID 1347090). Note: nearly all actives have a fitted effect of over 55% in size. Note: potency is the fitted concentration of half-maximal effect. As to conditions: DAOY medulloblastoma viability, CellTiter-Glo luminescence, 48 h; series mostly up to 46 µM. The essentials: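 Eight- or eleven-point concentration series, 48 h treatment at 37 degrees C in growth media; readout CellTiter-Glo luminescence. Potency and efficacy were taken from the concentration-response curves.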

Assay [7] can be described thus: P-glycoprotein substrates identified in KB-8-5-11 adenocarcinoma cell line, qHTS therapeutic library screen (AID 1346987). Note: nearly all actives have a fitted effect of over 65% in size. Note: potency is the fitted concentration of half-maximal effect. As to conditions: KB-8-5-11 (P-gp overexpressing) viability, CellTiter-Glo, 72 h; series mostly up to 44.5 µM. The essentials: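 In this qHTS, P-gp-rich KB-8-5-11 cells received library compounds across a concentration range. Viability was quantified by luminescence after 72 h at 37 degree C.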

Assay [8] is described as follows: Natriuretic polypeptide receptor (hNpr1) antagonism - Pilot counterscreen GloSensor control cell line (AID 1347045; calls by dose curve). As to conditions: HEK293 cGMP GloSensor cells, SNP-stimulated luminescence, 20 min; series mostly up to 38.3 µM. The essentials:
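HEK293 cGMP-sensor cells; 2% GloSensor reagent 2 h RT; LOPAC compounds in 1:5 titrations 30-50 min; 50 uM SNP 20 min; luminescence pre-read and post-read.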

In assay [9] the target is Atrial natriuretic peptide receptor 1 (Homo sapiens) (UniProt P16066). Nature of the assay: Natriuretic polypeptide receptor (hNpr1) antagonism - Pilot screen (AID 1347049; calls by dose curve;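 note: HEK293 cells with hNpr1 and GloSensor cGMP luciferase stimulated by 0.1 nM hNppA; agonist-evoked cGMP luminescence read 20 min after hNppA addition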). Particulars: hNpr1 cells, antagonist mode cGMP read-out; series mostly up to 57.5 µM. The method in brief: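 Cells expressing receptor plus cGMP biosensor are seeded and incubated overnight at 37C, then loaded with GloSensor reagent (2% final) at room temperature for 2 h. Library compounds go on for 30 min. A pre-read precedes agonist (hNppA, 0.1 nM final) and a 20-min readout.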
Sequence of Atrial natriuretic peptide receptor 1 (Homo sapiens) (P16066 whole entry, looked up): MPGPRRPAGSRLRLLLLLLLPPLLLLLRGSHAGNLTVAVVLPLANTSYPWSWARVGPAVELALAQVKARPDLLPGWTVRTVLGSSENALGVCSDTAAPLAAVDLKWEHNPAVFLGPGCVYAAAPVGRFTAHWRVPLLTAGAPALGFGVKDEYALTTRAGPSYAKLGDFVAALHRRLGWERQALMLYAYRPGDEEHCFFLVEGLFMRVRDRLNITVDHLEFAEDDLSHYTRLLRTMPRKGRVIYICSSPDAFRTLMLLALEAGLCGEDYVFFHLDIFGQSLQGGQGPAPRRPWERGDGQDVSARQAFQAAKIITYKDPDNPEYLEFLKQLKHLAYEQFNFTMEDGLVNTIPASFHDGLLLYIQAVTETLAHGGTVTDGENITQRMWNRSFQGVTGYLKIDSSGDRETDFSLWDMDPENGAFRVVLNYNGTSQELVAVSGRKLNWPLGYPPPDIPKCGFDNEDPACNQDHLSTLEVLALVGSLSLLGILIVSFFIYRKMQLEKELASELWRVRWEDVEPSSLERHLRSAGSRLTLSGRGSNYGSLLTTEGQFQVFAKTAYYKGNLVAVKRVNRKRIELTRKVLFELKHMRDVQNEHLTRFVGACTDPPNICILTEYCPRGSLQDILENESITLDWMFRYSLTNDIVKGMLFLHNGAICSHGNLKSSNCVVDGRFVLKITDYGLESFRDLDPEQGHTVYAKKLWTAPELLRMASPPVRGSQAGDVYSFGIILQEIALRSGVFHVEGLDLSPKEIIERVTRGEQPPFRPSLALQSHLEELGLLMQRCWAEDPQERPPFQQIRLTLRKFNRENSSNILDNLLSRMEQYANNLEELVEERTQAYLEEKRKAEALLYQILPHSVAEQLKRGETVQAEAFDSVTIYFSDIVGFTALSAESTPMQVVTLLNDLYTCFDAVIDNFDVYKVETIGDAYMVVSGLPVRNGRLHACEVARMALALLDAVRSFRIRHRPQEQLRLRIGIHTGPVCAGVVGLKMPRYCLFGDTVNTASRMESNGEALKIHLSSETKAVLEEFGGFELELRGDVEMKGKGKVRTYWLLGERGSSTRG

In assay [10] the target is Atrial natriuretic peptide receptor 2 (Homo sapiens) (UniProt P20594). Nature of the assay: Natriuretic polypeptide receptor (hNpr2) antagonism - Pilot subtype selectivity assay (AID 1347050; calls by dose curve). As to conditions: NPR2-expressing cells, cGMP antagonist-mode read-out; series mostly up to 38.3 µM. The essentials:
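Read-out: GloSensor luminescence (CCD imager), baseline vs post-stimulation. HEK293 cells expressing hNpr2; compounds pre-incubated 30-50 min at ambient temperature; hNppC 1 nM final, 20 min.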

Assay [11] deals with T1, Tyrosine-protein phosphatase non-receptor type substrate 1 (Homo sapiens) + Leukocyte surface antigen CD47 (Homo sapiens) (UniProt P78324+Q08722). As to the kind of experiment: CD47-SIRPalpha protein protein interaction - LANCE assay qHTS validation (AID 1347057; active = well fitted curve in the direction sought with a large enough effect in the signal ratio, with a control signal flat, not every such curve was filed as active; the % refers to the signal ratio). As to conditions: Recombinant CD47-His / biotin-SIRPalpha, TR-FRET ratio; series mostly up to 38.3 µM. The method in brief:
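Inhibition of soluble CD47/SIRPalpha ectodomain association by titrated compounds, measured as 665/615 nm time-resolved FRET ratio after sequential 30 min room-temperature incubations.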

Assay [12] has as its target T1, Tyrosine-protein phosphatase non-receptor type substrate 1 (Homo sapiens) + Leukocyte surface antigen CD47 (Homo sapiens). As to the kind of experiment: CD47-SIRPalpha protein protein interaction - HTRF assay qHTS validation (AID 1347058; active = well fitted curve in the direction sought with a large enough effect in the signal ratio, not every such curve was filed as active; the % refers to the signal ratio). As to conditions: TR-FRET HTRF CD47-His / biotin-SIRPalpha binding, ratio 665/615; series mostly up to 38.3 µM. The method in brief: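 Soluble extracellular domains (6His-CD47, Avi-tag-biotinylated SIRPalpha) in PBS pH 7.4 with 0.05% IGEPAL CA-630. Compounds were preincubated 30 min at RT with CD47 and anti-His-Eu, then SIRPalpha and SAV-XL665 were added. TR-FRET 665/615 ratio.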

Assay [13] shares this target. Nature of the assay: CD47-SIRPalpha protein protein interaction - Alpha assay qHTS validation (AID 1347059).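 Note: bead proximity luminescence from CD47 binding SIRPalpha after compound preincubation with SIRPalpha.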 As to conditions: AlphaScreen CD47-His/biotin-SIRPalpha binding, LOPAC; series mostly up to 38.3 µM. The method in brief: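 In PBS (pH 7.4) with 0.05% IGEPAL CA-630, compound is preincubated with biotin-Avi-SIRPalpha ectodomain before His-CD47 ectodomain and affinity beads are added. Light-protected room-temperature incubations; AlphaScreen readout.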

Assay [14] concerns the target Parathyroid hormone/parathyroid hormone-related peptide receptor (Homo sapiens) (UniProt Q03431). Nature of the assay: qHTS for PTHR1 Agonists: Optimization Screen against the NCGC LOPAC library (AID 1347079).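 Note: GloSensor cAMP luminescence in HEK-293 GP2 cells expressing human PTHR1 with IBMX.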 Particulars: HEK293 GP2 PTHR1 GloSensor cAMP luminescence, 1 h; series mostly up to 57.1 µM. The essentials:
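Signal increase flags agonism. GP2 cells, derived from HEK-293, express human PTHR1 and a GloSensor cAMP construct.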

Results filed as inconclusive are left out. Activity calls are given as the source filed them. Unless noted, calls come from the whole dose curve; as a rule, active = well fitted curve in the direction sought with a large enough effect; inconclusive = small, poorly fitted or top-dose-only effect, or another doubt; inactive = no such curve, though single readings can be large; an effect the other way counts as inactive or inconclusive.

T1 sequence (P78324 whole entry, looked up, the tested form may be a part): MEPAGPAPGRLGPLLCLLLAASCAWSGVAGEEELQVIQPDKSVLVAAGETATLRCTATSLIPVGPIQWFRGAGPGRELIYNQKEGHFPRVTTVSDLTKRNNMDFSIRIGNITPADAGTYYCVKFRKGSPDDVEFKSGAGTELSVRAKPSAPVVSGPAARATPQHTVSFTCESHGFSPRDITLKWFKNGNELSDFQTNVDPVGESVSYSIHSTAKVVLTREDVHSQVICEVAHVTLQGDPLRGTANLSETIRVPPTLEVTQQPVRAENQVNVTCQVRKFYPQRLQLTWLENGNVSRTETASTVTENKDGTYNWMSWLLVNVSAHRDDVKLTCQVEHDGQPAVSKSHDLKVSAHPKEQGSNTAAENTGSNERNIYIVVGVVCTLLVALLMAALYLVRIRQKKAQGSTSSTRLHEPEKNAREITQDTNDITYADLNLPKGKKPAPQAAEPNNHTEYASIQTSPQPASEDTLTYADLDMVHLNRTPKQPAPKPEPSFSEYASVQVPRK
T1 sequence (Q08722 whole entry, looked up, the tested form may be a part): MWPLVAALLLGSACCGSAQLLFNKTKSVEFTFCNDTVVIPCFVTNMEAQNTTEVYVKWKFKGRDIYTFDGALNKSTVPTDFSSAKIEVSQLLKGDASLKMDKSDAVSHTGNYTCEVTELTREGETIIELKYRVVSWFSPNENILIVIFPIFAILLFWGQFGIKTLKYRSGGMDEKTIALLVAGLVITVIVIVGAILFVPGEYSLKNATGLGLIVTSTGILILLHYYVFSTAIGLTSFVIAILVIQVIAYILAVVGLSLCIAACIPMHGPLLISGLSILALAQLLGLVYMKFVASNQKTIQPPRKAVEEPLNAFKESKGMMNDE
Sequence of Atrial natriuretic peptide receptor 2 (Homo sapiens) (P20594 whole entry, looked up): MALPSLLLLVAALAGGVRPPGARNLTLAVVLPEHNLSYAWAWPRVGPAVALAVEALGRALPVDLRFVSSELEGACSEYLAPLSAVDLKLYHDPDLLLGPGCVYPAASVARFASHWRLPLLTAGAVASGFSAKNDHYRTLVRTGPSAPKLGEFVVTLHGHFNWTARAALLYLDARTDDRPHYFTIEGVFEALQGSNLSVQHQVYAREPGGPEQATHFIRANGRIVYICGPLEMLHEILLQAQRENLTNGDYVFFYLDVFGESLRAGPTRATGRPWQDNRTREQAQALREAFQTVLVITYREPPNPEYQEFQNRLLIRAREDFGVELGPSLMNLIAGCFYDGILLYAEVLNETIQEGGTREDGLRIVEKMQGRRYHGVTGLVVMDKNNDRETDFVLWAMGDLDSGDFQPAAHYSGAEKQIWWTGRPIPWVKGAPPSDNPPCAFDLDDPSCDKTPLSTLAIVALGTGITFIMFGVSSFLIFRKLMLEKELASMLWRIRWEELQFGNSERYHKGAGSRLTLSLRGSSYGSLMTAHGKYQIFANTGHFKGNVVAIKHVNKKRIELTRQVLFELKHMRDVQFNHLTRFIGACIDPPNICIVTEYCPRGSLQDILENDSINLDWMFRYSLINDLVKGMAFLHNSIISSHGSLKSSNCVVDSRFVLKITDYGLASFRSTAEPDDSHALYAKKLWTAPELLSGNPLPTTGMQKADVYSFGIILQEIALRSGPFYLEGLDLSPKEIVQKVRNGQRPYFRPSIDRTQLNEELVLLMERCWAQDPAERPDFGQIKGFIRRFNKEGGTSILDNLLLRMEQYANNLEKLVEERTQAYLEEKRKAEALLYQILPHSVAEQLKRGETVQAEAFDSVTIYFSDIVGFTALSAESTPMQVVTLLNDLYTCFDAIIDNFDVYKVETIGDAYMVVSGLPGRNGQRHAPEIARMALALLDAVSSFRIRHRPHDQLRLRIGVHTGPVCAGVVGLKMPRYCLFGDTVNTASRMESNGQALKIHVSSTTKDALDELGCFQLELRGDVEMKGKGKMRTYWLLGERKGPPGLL
Sequence of Parathyroid hormone/parathyroid hormone-related peptide receptor (Homo sapiens) (Q03431 whole entry, looked up): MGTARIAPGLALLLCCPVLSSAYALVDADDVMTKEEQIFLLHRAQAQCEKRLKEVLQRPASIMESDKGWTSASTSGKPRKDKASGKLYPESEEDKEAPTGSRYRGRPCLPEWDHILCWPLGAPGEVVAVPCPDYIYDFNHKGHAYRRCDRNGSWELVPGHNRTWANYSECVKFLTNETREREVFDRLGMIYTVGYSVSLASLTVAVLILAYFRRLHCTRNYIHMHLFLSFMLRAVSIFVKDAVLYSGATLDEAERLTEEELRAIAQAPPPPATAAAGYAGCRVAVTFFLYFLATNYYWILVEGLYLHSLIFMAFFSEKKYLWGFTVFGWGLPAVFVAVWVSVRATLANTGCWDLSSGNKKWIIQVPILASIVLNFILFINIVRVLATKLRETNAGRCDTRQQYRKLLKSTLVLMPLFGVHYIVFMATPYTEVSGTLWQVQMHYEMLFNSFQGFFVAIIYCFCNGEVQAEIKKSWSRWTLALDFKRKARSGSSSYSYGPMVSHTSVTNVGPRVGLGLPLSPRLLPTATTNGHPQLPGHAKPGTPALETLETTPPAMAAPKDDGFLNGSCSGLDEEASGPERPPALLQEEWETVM

Take `CCCC(=O)OC[C@@H](OC(=O)CCC)[C@@H](OC(=O)CCC)[C@H](Cn1c2nc(=O)[nH]c(=O)c-2nc2cc(C)c(C)cc21)OC(=O)CCC`: the Potency result in [1], in assay [2], in assay [3], in assay [4], in assay [5] and in [6] was “inactive” each time.

Consider `CCN1/C(=C/C(C)=O)Sc2ccc(OC)cc21`, for which the Potency entry in assay [1], in assay [7], in assay [8], in [9], in [10] and in assay [4] was “inactive” each time. For the same compound, the Potency result in assay [11] and in assay [13] was “inactive” throughout. In addition, in [12], the outcome was inactive.

Regarding `O=C(O)c1cc(O)c(O)c(O)c1`, the Potency entry in [1], in assay [2], in assay [3], in assay [7], in assay [5] and in assay [6] was “inactive” throughout.

`COc1cccc2c1C(=O)c1c(O)c3c(c(O)c1C2=O)C[C@@](O)(C(=O)CO)C[C@@H]3O[C@H]1C[C@H](N)[C@H](O[C@@H]2CCCCO2)[C@H](C)O1`: the Potency result in assay [1] and in [7] was “inactive” in each case. The Potency in assay [2] is 3.98 µM (active); in assay [3] it was 18.3 µM (active); in assay [5], 0.47 µM (active); in assay [6] it was 1.68 µM (active).

Regarding `Cc1c(C(=O)O)c(O)cc2c1C(=O)c1c(O)c([C@@H]3O[C@H](CO)[C@@H](O)[C@H](O)[C@H]3O)c(O)c(O)c1C2=O`, the Potency entry in assay [1], in assay [3], in assay [4], in assay [5] and in assay [6] was “inactive” each time.

On to `COc1cc2c3cc1Oc1cc(ccc1O)C[C@@H]1c4c(cc(OC)c(O)c4Oc4ccc(cc4)C[C@@H]3N(C)CC2)CC[N+]1(C)C`, for which the Potency result in [1], in assay [2], in assay [3], in assay [7], in assay [4] and in [5] was “inactive” each time. Besides, the Potency entry in assay [6] is “inactive”.

In the case of `CC(C)Cc1ccc([C@H](C)C(=O)O)cc1`, the Potency entry in assay [1], in [7], in [8], in assay [9], in assay [10] and in [4] was “inactive” each time. For the same compound, the Potency entry in [11] and in assay [13] was “inactive” throughout. In assay [12], the result was inactive.

Turning to `Cc1nc2ccccc2n1Cc1ccc(Cl)cc1`, the Potency result in [1], in assay [2], in assay [3] and in assay [4] was “inactive” each time. Moreover, the Potency is 4.11 µM (active) in assay [7] and 5.31 µM (active) in [6].

`Nc1cc(-c2ccncc2)c[nH]c1=O`: the Potency entry in assay [1], in assay [2], in [3], in assay [4], in [5] and in assay [6] was “inactive” in each case.

On to `Cc1cc(O)c2ccccc2c1O`, for which the Potency entry in assay [1], in [2], in assay [3] and in assay [5] was “inactive” each time.

As to `Cc1ccccc1CNc1ncnc2c1ncn2C1OC(CO)C(O)C1O` (centres undefined), the Potency entry in [1], in assay [2], in [8], in assay [9], in [10] and in assay [14] was “inactive” each time.

For `Nc1ncnc2c1ncn2[C@@H]1O[C@H](COP(=O)(O)OP(=O)(O)OP(=O)(O)OP(=O)(O)OC[C@@H]2O[C@H](n3cnc4c(N)ncnc43)[C@@H](O)[C@H]2O)[C@@H](O)[C@H]1O`, the Potency entry in assay [1], in assay [8], in assay [9], in assay [10], in [4] and in assay [11] was “inactive” each time. Further, the Potency result in assay [13] and in assay [14] was “inactive” in each case. Besides, the result in assay [12] was inactive.
